Inconclusive results are not listed. The source made the active and inactive calls. The calls were made as follows, unless noted: active = hit-call score of the fitted dose curve at least 0.9, where 1 is the maximum; inactive = score below 0.9.
Tests used:
[1] = target: Oxysterols receptor LXR-alpha (Homo sapiens) (UniProt Q13133); test: ATG_LXRa_TRANS: Attagene TRANS-FACTORIAL HepG2 Assay for human Liver X Receptor alpha (LXRa) (AID 2282980; active = hit-call score of the fitted dose curve at least 0.9, where 1 is the maximum); details: HepG2 Attagene TRANS reporter, LXRa transactivation
Chain of Oxysterols receptor LXR-alpha (Homo sapiens) (Q13133 whole entry, looked up, the tested form may be a part): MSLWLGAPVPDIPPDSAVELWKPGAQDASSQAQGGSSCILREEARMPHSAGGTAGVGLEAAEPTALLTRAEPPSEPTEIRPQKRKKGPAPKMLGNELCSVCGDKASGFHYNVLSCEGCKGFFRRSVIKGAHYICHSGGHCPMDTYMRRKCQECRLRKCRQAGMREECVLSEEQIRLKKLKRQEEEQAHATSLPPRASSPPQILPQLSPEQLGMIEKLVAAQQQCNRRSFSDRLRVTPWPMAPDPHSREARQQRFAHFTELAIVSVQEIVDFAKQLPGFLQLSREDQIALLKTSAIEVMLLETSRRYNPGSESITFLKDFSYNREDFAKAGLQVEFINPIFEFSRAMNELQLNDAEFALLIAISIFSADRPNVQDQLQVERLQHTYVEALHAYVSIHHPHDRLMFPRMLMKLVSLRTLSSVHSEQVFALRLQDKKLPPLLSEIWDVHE
In short: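 Read-out: reporter transcript levels by RT-PCR plus capillary electrophoresis, fluorescence intensity. Transiently transfected HepG2, exogenous NR-GAL4 chimera, GAL4-UAS reporters; 24 h compound exposure. Activity = increase over DMSO negative control.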

[2] = ATG_M_06_TRANS: Attagene TRANS-FACTORIAL HepG2 Assay for M06 Transcription Factor (Internal Marker) (AID 2282983; active = hit-call score of the fitted dose curve at least 0.9, where 1 is the maximum); details: HepG2 Attagene TRANS M06 internal marker reporter
In short: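 Read-out: fluorescent reporter cDNA fragments resolved by capillary electrophoresis after RT-PCR and HpaI cut. Source cells were HepG2 carrying transfected multi-reporter GAL4 constructs, dosed 24 h. Increase over DMSO control analysed.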

[3] = ATG_M_32_TRANS: Attagene TRANS-FACTORIAL HepG2 Assay for M32 Transcription Factor (Internal Marker) (AID 2282984; active = hit-call score of the fitted dose curve at least 0.9, where 1 is the maximum;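 also: transcript level of a background control reporter unit measured by RT-PCR and capillary electrophoresis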); details: HepG2 Attagene TRANS M32 internal marker reporter
In short: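 Fluorescence-detected mRNA induction, HepG2 liver cells, 24 h after dosing. Multiple GAL4-UAS reporter units introduced by transient transfection; background-control endpoint analysed for gain of signal against DMSO.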

[4] = target: Transcriptional activator Myb (Homo sapiens) (UniProt P10242); test: ATG_Myb_CIS: Attagene CIS-FACTORIAL HepG2 Assay for human Myeloblastosis (Myb) Proto-Oncogene Transcription Factor (AID 2282986); details: HepG2 Attagene CIS-FACTORIAL Myb reporter transcription; actives raise or lower the signal
Chain of Transcriptional activator Myb (Homo sapiens) (P10242 whole entry, looked up): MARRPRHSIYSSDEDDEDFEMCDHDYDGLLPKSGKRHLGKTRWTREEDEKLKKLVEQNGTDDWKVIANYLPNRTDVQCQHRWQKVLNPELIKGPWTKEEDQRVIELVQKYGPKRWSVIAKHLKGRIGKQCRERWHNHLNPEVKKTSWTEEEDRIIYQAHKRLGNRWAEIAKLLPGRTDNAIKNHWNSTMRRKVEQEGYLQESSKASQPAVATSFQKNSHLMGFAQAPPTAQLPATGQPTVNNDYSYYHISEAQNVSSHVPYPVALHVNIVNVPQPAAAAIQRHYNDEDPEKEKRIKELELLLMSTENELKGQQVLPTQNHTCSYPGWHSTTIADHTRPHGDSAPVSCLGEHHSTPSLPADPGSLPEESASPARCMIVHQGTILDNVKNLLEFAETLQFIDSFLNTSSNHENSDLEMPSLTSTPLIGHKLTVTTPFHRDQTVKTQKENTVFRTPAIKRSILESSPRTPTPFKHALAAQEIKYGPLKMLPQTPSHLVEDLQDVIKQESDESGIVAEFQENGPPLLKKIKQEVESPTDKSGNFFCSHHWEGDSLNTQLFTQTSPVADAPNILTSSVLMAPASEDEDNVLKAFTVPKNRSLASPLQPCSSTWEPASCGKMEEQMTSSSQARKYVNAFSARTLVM
In short: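 Multiplexed cis-reporter system in HepG2: transient transfection, 24 h treatment, mRNA readout by RT-PCR and capillary electrophoresis. Both increases and decreases are scored versus DMSO negative control.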

[5] = target: Nuclear respiratory factor 1 (Homo sapiens) (UniProt Q16656); test: ATG_NRF1_CIS: Attagene CIS-FACTORIAL HepG2 Assay for human Nuclear Respiratory Factor 1 (NRF1) Orphan Gene (AID 2282987); details: HepG2 NRF1 cis-element reporter, Attagene multiplex; actives raise or lower the signal
Chain of Nuclear respiratory factor 1 (Homo sapiens) (Q16656 whole entry, looked up): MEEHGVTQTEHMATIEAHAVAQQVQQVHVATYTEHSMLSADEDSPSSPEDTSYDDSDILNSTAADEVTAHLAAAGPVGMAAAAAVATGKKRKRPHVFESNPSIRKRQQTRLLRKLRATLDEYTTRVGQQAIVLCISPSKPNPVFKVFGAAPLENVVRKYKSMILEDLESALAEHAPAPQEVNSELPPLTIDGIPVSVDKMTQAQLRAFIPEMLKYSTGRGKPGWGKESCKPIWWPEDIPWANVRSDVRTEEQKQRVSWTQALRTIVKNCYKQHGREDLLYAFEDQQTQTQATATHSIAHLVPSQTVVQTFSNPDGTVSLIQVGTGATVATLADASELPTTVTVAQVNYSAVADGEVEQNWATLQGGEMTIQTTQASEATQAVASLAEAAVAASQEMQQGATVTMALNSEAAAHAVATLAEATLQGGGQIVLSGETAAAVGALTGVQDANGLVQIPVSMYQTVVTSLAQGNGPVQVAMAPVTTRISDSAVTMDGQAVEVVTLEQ
In short: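 Endogenous factor activity was captured via cis-element-driven reporter transcripts in HepG2 cells. Following 24 h chemical treatment, transcripts were quantified by RT-PCR and capillary electrophoresis.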

[6] = ATG_NFI_CIS: Attagene CIS-FACTORIAL HepG2 Assay for human Nuclear Factor I (NFI) (AID 2282989); details: HepG2 cis-regulatory reporter, NFI response element transcription; actives raise or lower the signal
In short: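 Read-out: reporter mRNA via RT-PCR plus capillary electrophoresis with fluorescence detection. Transiently transfected HepG2 (endogenous TF activity on cis promoters), 24 h compound exposure; gain or loss of signal fitted against DMSO.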

[7] = target: Myc proto-oncogene protein (Homo sapiens) (UniProt P01106); test: ATG_Myc_CIS: Attagene CIS-FACTORIAL HepG2 Assay for human Myelocytomatosis (Myc) Proto-Oncogene Transcription Factor (AID 2282990); details: HepG2, Attagene cis-reporter transcription factor activity; actives raise or lower the signal
Chain of Myc proto-oncogene protein (Homo sapiens) (P01106 whole entry, looked up): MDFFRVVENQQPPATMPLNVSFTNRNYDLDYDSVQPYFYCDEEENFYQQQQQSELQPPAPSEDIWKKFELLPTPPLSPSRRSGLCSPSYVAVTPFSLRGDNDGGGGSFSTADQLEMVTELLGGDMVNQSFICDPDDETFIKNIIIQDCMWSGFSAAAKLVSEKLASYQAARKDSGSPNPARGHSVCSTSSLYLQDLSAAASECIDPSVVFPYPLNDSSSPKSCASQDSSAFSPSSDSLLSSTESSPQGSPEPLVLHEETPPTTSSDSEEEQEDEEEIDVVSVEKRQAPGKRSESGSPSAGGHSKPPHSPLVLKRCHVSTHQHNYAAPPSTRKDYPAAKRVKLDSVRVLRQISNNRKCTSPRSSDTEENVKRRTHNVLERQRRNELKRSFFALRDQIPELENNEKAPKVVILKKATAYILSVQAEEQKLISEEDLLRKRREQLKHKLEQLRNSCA
In short: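 Multiplexed cis-reporter transcription in HepG2 cells after 24 h chemical treatment. Reporter mRNA measured by RT-PCR and capillary electrophoresis fluorescence; activity fitted bidirectionally against DMSO control.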

[8] = ATG_Oct_MLP_CIS: Attagene CIS-FACTORIAL HepG2 Assay for human Octamer-Binding Transcription Factor (Oct) (AID 2282993); details: HepG2 Attagene cis-factorial Oct reporter, mRNA; actives raise or lower the signal
In short: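 Read-out: reporter mRNA via RT-PCR plus capillary electrophoresis of 6-FAM-labelled fragments. Transiently transfected HepG2, 24 h exposure, endogenous TF activity on cis elements. Gain or loss of signal fitted relative to DMSO.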

[9] = target: Oxysterols receptor LXR-beta (Homo sapiens) (UniProt P55055); test: ATG_LXRb_TRANS: Attagene TRANS-FACTORIAL HepG2 Assay for human Liver X Receptor beta (LXRb) (AID 2282981; active = hit-call score of the fitted dose curve at least 0.9, where 1 is the maximum); details: HepG2 Attagene TRANS GAL4-LXRb reporter, mRNA
Chain of Oxysterols receptor LXR-beta (Homo sapiens) (P55055 whole entry, looked up, the tested form may be a part): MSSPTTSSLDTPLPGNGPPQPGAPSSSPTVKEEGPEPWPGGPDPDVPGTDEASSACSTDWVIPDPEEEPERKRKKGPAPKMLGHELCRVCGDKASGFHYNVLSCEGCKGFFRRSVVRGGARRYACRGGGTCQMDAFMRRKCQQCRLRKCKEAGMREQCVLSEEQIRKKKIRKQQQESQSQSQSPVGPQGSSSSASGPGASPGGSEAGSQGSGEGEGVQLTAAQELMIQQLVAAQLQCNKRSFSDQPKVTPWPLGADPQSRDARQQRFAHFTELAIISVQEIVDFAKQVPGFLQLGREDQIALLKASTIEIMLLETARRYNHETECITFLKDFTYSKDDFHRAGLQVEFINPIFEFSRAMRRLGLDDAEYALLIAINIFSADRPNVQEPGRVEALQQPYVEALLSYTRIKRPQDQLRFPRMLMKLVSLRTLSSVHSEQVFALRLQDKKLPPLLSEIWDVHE
In short: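 Liver-derived HepG2 cells transfected with Gal4-responsive reporters were dosed for 24 h. Activation was scored as rise in reporter mRNA, by RT-PCR and capillary electrophoresis, above DMSO baseline.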

[10] = target: Nuclear receptor subfamily 4 group A member 2 (Homo sapiens) (UniProt P43354); test: ATG_NURR1_TRANS: Attagene TRANS-FACTORIAL HepG2 Assay for human Nuclear Receptor Related Protein 1 (NURR1) (AID 2282985; active = hit-call score of the fitted dose curve at least 0.9, where 1 is the maximum); details: HepG2 Attagene TRANS reporter, mRNA readout
Chain of Nuclear receptor subfamily 4 group A member 2 (Homo sapiens) (P43354 whole entry, looked up, the tested form may be a part): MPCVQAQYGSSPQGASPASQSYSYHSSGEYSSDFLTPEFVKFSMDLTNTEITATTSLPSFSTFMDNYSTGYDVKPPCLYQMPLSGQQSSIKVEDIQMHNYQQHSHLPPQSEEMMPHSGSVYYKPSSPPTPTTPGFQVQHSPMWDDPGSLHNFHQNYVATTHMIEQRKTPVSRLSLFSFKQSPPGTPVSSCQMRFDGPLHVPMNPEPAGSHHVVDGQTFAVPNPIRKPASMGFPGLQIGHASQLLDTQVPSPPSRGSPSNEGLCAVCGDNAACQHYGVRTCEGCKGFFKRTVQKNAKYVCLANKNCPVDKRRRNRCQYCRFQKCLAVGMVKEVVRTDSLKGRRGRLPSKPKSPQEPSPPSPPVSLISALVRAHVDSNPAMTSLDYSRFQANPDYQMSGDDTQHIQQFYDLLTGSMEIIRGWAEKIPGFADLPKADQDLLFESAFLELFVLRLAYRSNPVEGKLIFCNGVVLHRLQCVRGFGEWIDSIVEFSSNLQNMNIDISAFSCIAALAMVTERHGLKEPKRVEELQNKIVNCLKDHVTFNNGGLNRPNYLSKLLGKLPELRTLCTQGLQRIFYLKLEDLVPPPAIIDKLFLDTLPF
In short: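 Chimeric NR-Gal4 proteins were expressed in human HepG2 cells bearing GAL4-UAS reporter units, and induced reporter mRNA was quantified 24 h post-dosing by RT-PCR and capillary electrophoresis.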

[11] = ATG_NRF2_ARE_CIS: Attagene CIS-FACTORIAL HepG2 Assay for human Nuclear Factor Erythroid 2 Related Factor 2 (NFR2) response to Antioxidant Response Elements (ARE) (AID 2282992); details: HepG2 Attagene ARE/NRF2 reporter, transcription factor activity; actives raise or lower the signal
In short: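 Endogenous transcription factor activity in human liver HepG2 cells is tracked via a cis-element-driven reporter within a multiplexed set. mRNA induction is read by RT-PCR and capillary electrophoresis after 24 h, with DMSO as baseline.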

[12] = target: Hepatocyte nuclear factor 4-alpha (Homo sapiens) (UniProt P41235); test: ATG_HNF4a_TRANS: Attagene TRANS-FACTORIAL HepG2 Assay for human Hepatocyte Nuclear Factor 4 alpha (HNF4a) (AID 2282982; active = hit-call score of the fitted dose curve at least 0.9, where 1 is the maximum); details: HepG2 HNF4a transactivation reporter, mRNA readout
Chain of Hepatocyte nuclear factor 4-alpha (Homo sapiens) (P41235 whole entry, looked up, the tested form may be a part): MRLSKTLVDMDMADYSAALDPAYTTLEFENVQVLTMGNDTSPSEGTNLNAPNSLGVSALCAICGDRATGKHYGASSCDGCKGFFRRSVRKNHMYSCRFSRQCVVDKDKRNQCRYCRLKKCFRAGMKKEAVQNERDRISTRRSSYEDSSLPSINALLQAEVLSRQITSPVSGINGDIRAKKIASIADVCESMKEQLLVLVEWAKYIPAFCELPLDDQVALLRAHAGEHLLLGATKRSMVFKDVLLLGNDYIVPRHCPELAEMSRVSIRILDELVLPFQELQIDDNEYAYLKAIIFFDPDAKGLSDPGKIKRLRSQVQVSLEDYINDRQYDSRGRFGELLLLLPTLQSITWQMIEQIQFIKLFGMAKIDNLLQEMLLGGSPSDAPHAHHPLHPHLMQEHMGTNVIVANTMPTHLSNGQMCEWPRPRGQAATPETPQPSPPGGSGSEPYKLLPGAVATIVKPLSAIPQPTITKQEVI
In short: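 Using HepG2 liver cells transfected with GAL4-UAS reporter units, chemical-induced mRNA increases were assessed after 24 hours. Fluorescent RT-PCR fragments were separated by capillary electrophoresis and compared with DMSO negative controls.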

[13] = ATG_NF_kB_CIS: Attagene CIS-FACTORIAL HepG2 Assay for human Nuclear Factor Kappa B (NF-kB) (AID 2282991); details: HepG2 Attagene cis-factorial NF-kB reporter mRNA; actives raise or lower the signal
In short: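 After 24 h compound incubation, transfected HepG2 cells yield total RNA; reporter cDNA is PCR-amplified, end-labelled with 6-FAM, HpaI-digested and analysed on a genetic analyser. Endogenous factor activity, DMSO-referenced bidirectional fit.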

[14] = BSK_3C_TissueFactor: BioMAP Diversity Plus: 3C Assay for Tissue Factor Biomarker Activity (AID 2282997); details: BioMAP 3C HUVEC, tissue factor biomarker readout; actives raise or lower the signal
In short: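 HUVEC, 3C system, 24 h post-dose; Tissue Factor by ELISA; bidirectional fit vs DMSO baseline.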

[15] = BSK_3C_uPAR: BioMAP Diversity Plus: 3C Assay for Urokinase-type plasminogen activator receptor (uPAR) Biomarker Activity (AID 2282998); details: BioMAP 3C HUVEC, uPAR biomarker ELISA; actives raise or lower the signal
In short: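 HUVEC primary cells; 24 h post-dose; uPAR by ELISA; gain or loss of signal fitted bidirectionally vs DMSO baseline.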

[16] = target: Cellular tumor antigen p53 (Homo sapiens) (UniProt P04637); test: ATG_p53_CIS: Attagene CIS-FACTORIAL HepG2 Assay for human p53 Transcription Factor (AID 2282994); details: HepG2 p53 cis-element reporter, Attagene mRNA; actives raise or lower the signal
Chain of Cellular tumor antigen p53 (Homo sapiens) (P04637 whole entry, looked up, the tested form may be a part): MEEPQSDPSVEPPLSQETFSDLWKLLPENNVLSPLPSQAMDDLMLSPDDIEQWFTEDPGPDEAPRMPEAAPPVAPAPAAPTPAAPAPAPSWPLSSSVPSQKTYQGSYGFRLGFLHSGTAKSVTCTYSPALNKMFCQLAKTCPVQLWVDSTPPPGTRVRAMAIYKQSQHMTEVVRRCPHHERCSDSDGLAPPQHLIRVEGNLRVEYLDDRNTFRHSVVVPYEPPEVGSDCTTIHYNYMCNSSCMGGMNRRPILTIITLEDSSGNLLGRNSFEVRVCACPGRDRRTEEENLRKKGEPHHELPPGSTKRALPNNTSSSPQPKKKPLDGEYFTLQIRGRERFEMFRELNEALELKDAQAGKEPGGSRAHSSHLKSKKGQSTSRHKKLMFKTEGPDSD
In short: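 Steps: transfect HepG2 with multiplexed cis reporter constructs; dose chemicals 24 h; extract RNA, reverse-transcribe, PCR-amplify reporter sequences; FAM-label, HpaI-digest, resolve fragments by CE. Activity fitted both directions relative to DMSO.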

Measured: AC50

CCCCOCCOC(C)=O
inactive: [1] | [2] | [3] | [4] | [5] | [6] | [7] | [8]

COc1ccc(C=O)cc1OC
inactive: [9] | [2] | [3] | [10] | [4] | [5] | [7] | [11] | [8]

COc1cc(OC)nc(NC(=O)NS(=O)(=O)c2ncccc2C(=O)N(C)C)n1
not listed: [1] | [5] | [9] | [10] | [16]
inactive: all other assays above

CC(Br)C(=O)O (stereo not given)
inactive: [3] | [4] | [5] | [7] | [13] | [11] | [8] | [16]

CCCCCCCCSC(=O)Oc1cc(Cl)nnc1-c1ccccc1
inactive: [10] | [4] | [5] | [7] | [13] | [8] | [16]
active: [6] 73.7 µM | [11] 52.7 µM

— PubChem BioAssay (EPA / NIEHS)
